Many of the other results were omitted from the sample, so hits are more common in it than they were.
Cycloheximide cs – Cycloheximide Counterscreen for Small Molecule Inhibitors of Shiga Toxin; cell reporter, cycloheximide protein synthesis inhibition counterscreen; max response, %; 300,000 tested, 12% active; AID 2314, 2010; in the data active = max response mostly above about 13%, no sharp cut-off; inactive = mostly below about 14%; also: read at 38.3 µM for the half of the compounds with a filed dose; 0% is about no effect
LmPK inhibitor – qHTS Assay for Inhibitors of Leishmania Mexicana Pyruvate Kinase (LmPK). purified LmPK, Kinase-Glo ATP luminescence, 1 h. Potency, µM (highest dose often 57.5 µM), inactives show at the highest dose activity change, negative = inhibition, usual class: inhibitors. 290,000 tested, 0.37% active. Q27686; also: potency is read from the fitted curve at half-maximal effect; % is scaled to controls: 0 for no effect and ±100 for the full control effect
Target sequence (Q27686 whole entry, looked up): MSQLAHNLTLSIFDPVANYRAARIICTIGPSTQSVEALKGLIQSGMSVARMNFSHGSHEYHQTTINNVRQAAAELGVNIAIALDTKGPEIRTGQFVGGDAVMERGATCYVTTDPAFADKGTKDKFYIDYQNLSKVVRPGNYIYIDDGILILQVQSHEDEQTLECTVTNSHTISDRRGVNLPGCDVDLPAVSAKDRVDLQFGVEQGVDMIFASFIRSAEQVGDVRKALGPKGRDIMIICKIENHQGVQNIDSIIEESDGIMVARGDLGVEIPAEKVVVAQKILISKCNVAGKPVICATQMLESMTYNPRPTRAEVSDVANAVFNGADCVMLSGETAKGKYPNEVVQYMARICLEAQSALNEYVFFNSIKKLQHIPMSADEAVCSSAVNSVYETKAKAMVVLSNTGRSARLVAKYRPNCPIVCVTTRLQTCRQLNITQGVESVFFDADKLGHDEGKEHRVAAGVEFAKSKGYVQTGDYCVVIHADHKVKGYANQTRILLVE
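0.1 nM LmPK, 0.5 mM PEP, 0.1 mM ADP; 50 mM imidazole pH 7.2, 7 mM MgCl2, 50 mM KCl; 1 h RT. Kinase-Glo luminescence readout, normalized to no-enzyme (full inhibition) and uninhibited wells.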
Sm TGR inh – qHTS Assay for the Inhibitors of Schistosoma Mansoni Peroxiredoxins. AID 485364, 2010. purified TGR, DTNB reduction, TNB absorbance 405 nm. 360,000 tested, 3% active. Schistosoma mansoni thioredoxin glutathione reductase (TGR), Q962Y6. Potency, µM (series often up to 114 µM), without a hit: at the top dose activity change, negative = inhibition, hits mostly inhibitors; also: potency is read from the fitted curve at half-maximal effect; % is scaled to controls: 0 for no effect and ±100 for the full control effect; nearly all actives have a fitted effect of over 60% in size
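First, TGR (20 nM dispensed) and NADPH were mixed with compound. Second, a 15 min room-temperature incubation followed. Third, further NADPH and then DTNB were added to start the reaction. Finally, TNB absorbance was monitored kinetically.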
FBPA Giardia inh – qHTS Assay for Inhibitors of Fructose-1,6-bisphosphate Aldolase from Giardia Lamblia | AID 2451, 2010 | purified Giardia FBPA | 290,000 tested, 0.71% active | A8B2U2 | Potency, µM (highest dose often 59.6 µM), without a hit: at the top dose activity, negative = inhibition, usual class: inhibitors; also: potency is read from the fitted curve at half-maximal effect; % is scaled to controls: 0 for no effect and ±100 for the full control effect; nearly all actives have a fitted effect of over 55% in size
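40 nM FBPA preincubated 10 min at RT with compound (up to 57.5 uM final), then substrate plus GAPDH/TPI/NAD/arsenate coupling and diaphorase/resazurin added. Fluorescence read after 20 min at RT, 525/598 nm.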
TbPYK inhibitor – qHTS of Trypanosoma Brucei Inhibitors; pyruvate kinase (Trypanosoma brucei), Q57TT1; TbPYK enzyme, Kinase-Glo Plus ATP luminescence, 45 min; Potency, µM (top dose mostly 76.8 µM), for inactives: at the top dose activity, negative = inhibition, most hits filed as inhibitors; 410,000 tested, 0.12% active; also: potency is read from the fitted curve at half-maximal effect; % is scaled to controls: 0 for no effect and ±100 for the full control effect; nearly all actives have a fitted effect of over 50% in size
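Screened from lowest to highest concentration, compounds were pinned into TbPYK/substrate mixtures, and ADP (130 uM final) was added. Plates sat at room temperature for 45 min prior to Kinase-Glo Plus detection by luminescence.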
Shiga inhibitor – A qHTS for Small Molecule Inhibitors of Shiga Toxin; inhibition, % at 38.7 µM; 290,000 tested, 9.2% active; Vero cells, Shiga toxin protein synthesis inhibition reporter; in the data active = inhibition mostly above about 28%, no sharp cut-off; inactive = mostly below about 43%; also: 0% is about no effect
An asterisk follows results filed as active; ? = inconclusive; nt = not tested or not shown. Unless noted, calls follow the shape of the dose curve; as a rule, active = well fitted curve in the direction sought with a large enough effect; inconclusive = small, poorly fitted or top-dose-only effect, or another doubt; inactive = no such curve, though single readings can be large; an effect the other way counts as inactive or inconclusive.

SMILES | Cycloheximide cs | LmPK inhibitor | Sm TGR inh | FBPA Giardia inh | TbPYK inhibitor | Shiga inhibitor
CC1(C)COC(/C=C/c2cccc([N+](=O)[O-])c2)=N1 | 34* | -7% | 2% | 1% | 1% | 65*
CC(=O)N1CCc2cc(CNS(=O)(=O)c3ccc(Cl)s3)ccc21 | nt | nt | -3% | nt | 0% | nt
CC(=O)OC1CC[C@]2(C)C(CC(OC(C)=O)[C@@]3(C)C4=CC(=O)OC(c5ccoc5)[C@]4(C)CCC23)C1(C)C (some centres undefined) | nt | nt | nt | -11% | nt | nt
Cc1ccc2cccc(NC(=O)c3ccc(-c4cccc([N+](=O)[O-])c4)o3)c2n1 | nt | nt | -13% | nt | -19% | nt
CN1CCN(S(=O)(=O)c2ccc(NC(=O)Nc3cccc(Cl)c3)cc2)CC1 | 16* | 0% | 5% | -1% | ? | 11
CC1=C(c2ccc(C)cc2)[N+](=O)C(C)(C)N1[O-] | 19* | -20% | 9% | -4% | 3% | 78*
CCc1nc(N2CCN(C(C)=O)CC2)c2c3c(sc2n1)CC(C(C)(C)C)CC3 (centres undefined) | -1 | 1% | 0% | 7% | 0% | -3
CCCOC(=O)c1cc(-c2ccc(/C=C3/C(=O)N(C)C(=O)C(C#N)=C3C)o2)ccc1Cl | nt | nt | nt | nt | -18% | nt
Cn1c(=O)c2c(nc(NCCCN3CCOCC3)n2Cc2ccc(Cl)cc2)n(C)c1=O | 10 | 4% | 9% | 10% | -5% | -14
O=C(CSc1ccccc1)NCc1ccco1 | 8 | -2% | -22% | -2% | 4% | 39
CSc1ccccc1NC(=O)c1noc2c1CCC2 | 38* | -9% | -30% | ? | -12% | 100*
COc1ccc(C(CC(=O)c2ccc(O)cc2)S(=O)(=O)c2ccc(C)cc2)cc1 (centres undefined) | 42* | -12% | -14% | -2% | -10% | 66*
Cc1ccc(NC(=O)COC(=O)C(NS(=O)(=O)c2ccc(Cl)cc2)C(C)O)cc1C (centres undefined) | 3 | 6% | 45µM* | 1% | -10% | 2
CN(CC(=O)NCc1ccco1)CC(=O)Nc1cc(S(C)(=O)=O)ccc1Cl | nt | nt | -32% | nt | 0% | nt
c1ccc(COc2cccc(-c3cc4nc(NCCc5ccncc5)ccn4n3)c2)cc1 | nt | nt | nt | nt | 9% | nt
CCOc1ccc(C2C(=O)N(C3CCCCC3)CC(=O)N2Cc2ccccc2OC)cc1OC (centres undefined) | nt | nt | -8% | nt | 1% | nt
CN(Cc1ccon1)C(=O)CC1C(=O)NCCN1Cc1ccccc1C(F)(F)F (centres undefined) | -1 | -12% | ? | ? | 0% | -2
COc1ccccc1N1CCN(C(=O)c2ccc(Nc3nc4ccccc4n4nnnc34)cc2)CC1 | nt | nt | 7% | nt | -19% | nt
COc1ccc(Cn2c(SCc3ccc(C(=O)NC(C)C)cc3)nc3cccnc32)cc1 | nt | nt | 5% | nt | 0% | nt
CC(=O)N1c2c(cc(Br)cc2S(=O)(=O)N2CCN(c3cccc(Cl)c3)CC2)CC1C (centres undefined) | nt | nt | 5% | nt | 0% | nt
CCN1C(=O)c2ccccc2S(=O)c2ccc(C(=O)N3CCN(c4cccc(Cl)c4)CC3)cc21 (centres undefined) | nt | nt | 12% | nt | 0% | nt
Cc1cc(/C=C2/NC(=O)NC2=O)c(C)n1C | 4 | 0% | 14µM* | ? | -2% | 15
Cc1ccccc1NC(=S)Nc1ccccn1 | 26* | 4% | ? | -29% | -15% | 52*
CC(Sc1nnc(NCc2ccccc2)s1)C(=O)Nc1ccc2c(c1)C(=O)c1ccccc1C2=O (centres undefined) | 63* | -5% | 1% | -1% | -25% | 64*
CSc1ccc(/C=C/C(=O)c2c(O)cc(C)oc2=O)cc1 | 37* | ? | -28% | -5% | -6% | 52*
SMILES | Cycloheximide cs | LmPK inhibitor | Sm TGR inh | FBPA Giardia inh | TbPYK inhibitor | Shiga inhibitor
O=C(Nc1ccc2oc(-c3cccnc3)nc2c1)c1ccc(-c2ccccc2)o1 | nt | nt | 35µM* | nt | 2% | nt
N#Cc1c(NC(=O)CSc2nnc(-c3ccco3)n2-c2ccccc2)sc2c1CCC2 | -4 | 1% | 56µM* | 0% | -4% | -2
C#CCOCCOCCOCCNc1nc(N2CCN(C(=O)CCCCCCCCCCNC(=O)[C@H]([C@@H](C)CC)n3cc(CCCCCN)nn3)CC2)nc(N2CCN(C(=O)CCCCCCCCCCNC(=O)[C@@H]([C@H](C)O)n3cc(C)nn3)CC2)n1 | nt | nt | -29% | nt | -2% | nt
CCSc1cc(C)nc2c(-c3ccccc3)cnn12 | 52* | -1% | 5% | -2% | 8% | 69*
CC(C)NC(=O)c1ccc2c3n(nc2c1)-c1ccc(Cl)cc1CO3 | 21* | -4% | 9% | -5% | -9% | 60*
C/C(=N\NC(=O)c1cccc([N+](=O)[O-])c1)c1cccs1 | 13 | -2% | 13% | -3% | -5% | 39*
Cc1ccc(O)c(C2=Nc3ccccc3N=C(c3ccc([N+](=O)[O-])cc3)C2)c1 | 25* | 2% | -1% | 2% | -7% | 15
Cc1ccc(/C(N)=N/OC(=O)COc2cccc3ccccc23)cc1 | nt | nt | nt | nt | -7% | nt
CSCC[C@H](NC(=O)OC(C)(C)C)c1nnc(SCc2cccc(F)c2)o1 | 1 | 2% | 3% | 2% | -9% | 9
O=C(CSc1ccc(-c2ccccc2)nn1)Nc1ccc2c(c1)OCCO2 | 79* | -1% | 0% | -6% | 3% | 74*
COc1ccc(-n2cccc2/C=C2/NC(=O)N(c3cccc(Cl)c3)C2=O)cc1 | 22* | 0% | -4% | 4% | -12% | 14
COc1ccc(/C(C)=N/Nc2nc3ccccc3nc2C)cc1 | 45* | -10% | -31% | ? | 1% | 76*
O=C(O)CCC(=O)Nc1ccc(-c2nc3ccc(C(=O)c4ccccc4)cc3[nH]2)cc1 | 21* | 0% | 8% | 6% | -9% | nt
COC(=O)c1ccccc1NC(=O)c1cccc(COc2ccccc2Cl)c1 | 86* | -2% | -10% | -1% | 0% | 89*
CCc1ccc(S(=O)(=O)Nc2ccc3[nH]c(=O)sc3c2)cc1 | nt | nt | -2% | nt | -6% | nt
C/C(=N\NC(=O)c1cc(C)oc1C)c1ccc(C)c([N+](=O)[O-])c1 | nt | nt | -7% | nt | -2% | nt
CCN1C(=O)/C(=C2/C=Cc3ccccc3N2CC)SC1=S | 14* | -3% | -3% | -21% | -12% | 81
Fc1ccc(Nc2ncnc3ccc(-c4ccoc4)cc23)cc1 | nt | nt | nt | -6% | nt | nt
O=[N+]([O-])c1ccc(-c2cn3c(n2)CCC3)cc1 | 57* | -8% | 13% | 4% | -1% | 104*
C/C(CC(=O)Nc1cc(C)ccn1)=N\NC(=O)c1cccc(C)c1 | 12 | -5% | -3% | -15% | 0% | 42
COc1ccc(C(=O)N(Cc2ccc(C(C)C)cc2)C2CCS(=O)(=O)C2)cc1 (centres undefined) | nt | nt | 5% | nt | -11% | nt
COc1cccc(C(=O)Nc2ccc3c(c2)C(=O)N(CCC(=O)O)C3=O)c1 | 12 | -10% | 9% | 6% | -19% | -10

Screens from PubChem.
